Laboratory results: PubChem BioAssay AID1259415 (National Center for Advancing Translational Sciences (NCATS), 2018)
Out of some 410,000 compounds screened, about 18,000 (4.4%) were called active. About 7% were inconclusive and are not listed. Only a selection was taken, and actives are over-represented in it overall. A number with no mark means an inactive call. Rule as the data show it: active = activity change below about -60%; inconclusive = no clear call, values can overlap the other calls; inactive = above about -39%.

Assay: qHTS Assay for inhibitors of the human cytomegalovirus (HCMV)
Conditions: HFF cells, HCMV-luciferase reporter, 72 h; at 57.5 µM; stronger effect = lower value
Source text: NCGC Assay Overview: Infection with human cytomegalovirus (HCMV) continues to pose significant threats for pregnant women and immunocompromised hosts. HCMV causes serious morbidity and mortality in transplant recipients, and congenital HCMV is the leading infectious cause of mental retardation and deafness in children. In the 1990s, the annual costs associated with the disease burden of congenital CMV were estimated at around $2 billion. A HCMV vaccine is not available yet and HCMV therapies result in intolerable side effects and emergence of drug resistant viruses. […] Towards this goal we have developed and characterized a luciferase HCMV reporter that was initially used in 96 well plates and then optimized to 1536-well plates for utilization in screening of the MLSMR collection, the NGCG diversity collection and the NCGC Pharmaceutical Collection of approved and investigational drugs.
NCGC Assay Protocol Summary:
This is a cell-based assay for HCMV inhibition in HFFs cells. The screening used 2 compound doses and the HCMV-luciferase at MOI of 1 PFU/cell. Cells were treated and infected with HCMV. At 72 h post infection cell lysates were collected and luciferase activity was determined using the Glomax-Multi + Detection System (Promega, Madison, WI). Data were normalized to the controls for basal activity (buffer only) and known HCMV inhibitors Salinmoycin.
1536-well assay protocol for the assay:
(1) Add 3 ul CMV/HFF cell culture. 1000 cells/well in DMEM nirmal media.
(2) Incubate 16 hr at 37C.
(3) Add 23 nl control compound, 10uM of Salinomycin.
(4) Add 23 nl compounds in DMSO solution.
(5) Add 3 ul CMV suspension. Final 1 puf/ul, Virus stock 2000pfu/ul
(6) Incubate 72 hrs at 37C.
(7) Add 4 ul OneGlo Luc Reagent.
(8) Incubate 5 min at room temperature.
% is scaled to controls: 0 for no effect and ±100 for the full control effect.

Structure (SMILES) | activity change, negative = inhibition
Cc1nnc(N2CCC(C(=O)Nc3ccc(F)cc3)CC2)c2nn(-c3ccc(Cl)cc3)c(C)c12 | -83.4% (active)
O=C(Nc1cc(Cl)ccc1N1CCOCC1)c1ccc(N2CCCC2=O)cc1 | -3.06%
Cc1c(Cl)cccc1NC(=O)CSc1ccc(-c2cccnc2)nn1 | -12.1%
COc1ccc(/C=C/C(=O)c2ccc(NS(=O)(=O)c3ccc(C)cc3)cc2)cc1O | -96.5% (active)
CCOC(=O)c1[nH]cnc1C(=O)Nc1ccccc1C | -21.4%
COC(=O)/C=C\C(=O)Nc1cccc([N+](=O)[O-])c1 | -87.4% (active)
CC1CCCCC1NC(=O)/C(C#N)=C/C=C/c1ccccc1[N+](=O)[O-] (centres undefined) | -109% (active)
C#CCOc1ccccc1/C=C1/C(=O)ON=C1C | 52.7%
COc1ccc(C(=O)NCC(=O)N/N=C/c2ccc([N+](=O)[O-])s2)cc1OC | -92.4% (active)
CCNC(=S)Nc1ccc2c(c1)c(=O)n(C)n2Cc1ccc(Cl)cc1 | -4.48%
CCC[C@H]1CCCC/C=C\CCCC(=O)OCCN1C(=O)OC(C)(C)C | -71.3% (active)
O=C(NCCCc1ccccc1)C(=O)c1c[nH]c2ccccc12 | 21.3%
CC(NC(=O)c1ccco1)c1ccc2c(c1)OCO2 (centres undefined) | 11.5%
COC(=O)[C@H]1[C@H](CO)[C@H]2Cn3c(cccc3=O)[C@H]2N1CC1CC1 | 3.17%
O=C(CCc1c[nH]c2ccccc12)NCCOc1ccccc1 | -2.62%
CCCCN(C)C(=O)c1ccc2c(c1)N(CC)C(=O)c1ccccc1S2(=O)=O | -8.24%
CC1CCCN(Cc2nc3c(c(=O)n(C)c(=O)n3C)n2CC(=O)c2ccccc2)C1 (centres undefined) | -14.9%
COc1ccc2oc(-c3ccc(C)c(NC(=O)c4sc5ccccc5c4Cl)c3)nc2c1 | 47.4%
CCOc1ccc(Br)cc1S(=O)(=O)N1CCC(C(=O)O)CC1 | -26.6%
CCOC(=O)c1cc2c(=O)n3ccccc3nc2n(CCCOC)c1=NC(=O)C(C)(C)Oc1ccc(Cl)cc1 | 6.81%
Cc1ccccc1CSCCNC(=O)C1CCN(S(=O)(=O)Cc2ccccc2)CC1 | -4.14%
O=C(Nc1ccc(Cl)cc1C(=O)c1ccccc1)c1cc(Cl)cc(Cl)c1 | 5.04%

Structure (SMILES) | activity change, negative = inhibition
CCc1ccc(NC(=O)C2CCCN2S(=O)(=O)c2ccc3nc(-c4ccccc4)[nH]c3c2)cc1 (centres undefined) | -18.7%
CCOc1ccc2nc(N3CCCC(C(=O)Nc4cc(C)ccc4C)C3)sc2c1 (centres undefined) | 69.3%
Nc1nnn(CC(=O)N/N=C/c2ccccc2)n1 | -9.02%
O=C(Cc1ccc(F)cc1)N1CCN=C1SCc1cccc([N+](=O)[O-])c1 | 35.3%
NS(=O)(=O)c1ccc(NC(=O)C(=O)Nc2ccc3nc4n(c(=O)c3c2)CCCCC4)cc1 | 13.4%
CCC(=O)N1c2ccccc2CC1C(=O)N1CCN(c2cccc(OC)c2)CC1 (centres undefined) | 16.8%
CCNC(=O)c1cnn(-c2ccccc2)c1-c1ccccc1 | -99.9% (active)
CN(c1ccccc1)S(=O)(=O)c1cc(C(=O)OCC(=O)N2CCN(C(=O)c3ccco3)CC2)ccc1Cl | -12%
COC(=O)[C@]12CCCCC=C1N(Cc1cccc3ccccc13)C(=O)[C@H](CC(=O)N1CCOCC1)C2 | 12.2%
NC(=O)Nc1ccc(C(=O)OCC(=O)NC2CCCc3ccccc32)cc1 (centres undefined) | -25.3%
Nc1nc(Nc2ccccc2F)nc(NC2CCCCC2)c1[N+](=O)[O-] | -66% (active)
COc1cccc(C(O)Cc2nc3ccccc3n2C)c1OC (centres undefined) | 34.8%
CC(C)c1ccc(Cn2c(COc3ccccc3)nc3ccccc32)cc1 | 57.2%
CCCS(=O)(=O)N1CCN=C1SCc1cccc(F)c1 | -70.6% (active)
CC(C)OP(=O)(OC(C)C)C(Nc1ccccc1)c1cccc([N+](=O)[O-])c1 (centres undefined) | -30.9%
CCc1ccccc1NC(=O)CN(C)C(=O)c1cc(C2CC2)nn1-c1ccccc1 | -18%
O=C(Nc1ccccc1C(=O)N1CCOCC1)c1ccc(CSc2ccccc2)cc1 | -24.2%
COc1ccc(CCNC(=O)COC(=O)Cc2ccccc2F)cc1 | 3.43%
O=C(CCCN1C(=O)C(c2ccccc2)Oc2cccnc21)Nc1ccccc1Br (centres undefined) | 4.91%
COC(=O)C1(C)CC1(c1ccccc1)c1ccccc1 (centres undefined) | 13.4%
CCC(=O)N1N=C(c2ccc(OC)cc2)CC1c1cn(-c2ccccc2)nc1-c1cccs1 (centres undefined) | -16.7%
CC(NC(=O)CCc1cn(Cc2ccccc2Cl)c2ccccc12)c1ccccc1 (centres undefined) | -11.3%
